Measured values taken from PMC5540273 (PLoS ONE, 2017).

tested on: LTK; conditions: concentration: 1 μM, replicates: in singlicate; n = 1
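Also: KINOMEscan kinase panel screen.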

Row | Compound | %Inh [%]
1 | Cc1cc(N2CCC(NS(=O)(=O)c3ccc(F)cc3)CC2)nc(Nc2cccc(C#N)c2)n1.O=C(O)C(F)(F)F [GSK1653537] | 5
2 | N#Cc1ccc(Oc2ccc(Nc3ncnc4cc[nH]c34)cc2Cl)cc1 | 6
3 | CCc1nc(-c2cccc(N(C)S(=O)(=O)c3ccccc3)c2)c(-c2ccnc(Nc3ccc(N4CCN(C(C)=O)CC4)nc3)n2)s1 [GSK1645895] | 0
4 | CNc1nccc(-c2c(-c3ccc(F)cc3)ncn2CCCN2CCOCC2)n1 [SB-222516] | 0
5 | Cc1ccc(C)c(NC(=O)NCCNc2ccnc(Nc3ccc(F)cc3)n2)c1 [GSK1379878] | 0
6 | Cc1cccc(-c2nc(Nc3ccc4[nH]nnc4c3)c3ccccc3n2)n1 [GW867587] | 13
7 | COc1ccc(Nc2nccc(N3CCC(NC(=O)c4cccc(NC(C)=O)c4)C3)n2)cc1 (stereo not shown) [GSK1379732] | 0
8 | CSc1ccc(NC2=C(c3ccccc3Cl)C(=O)NC2=O)cc1 [SB-342411] | 7
9 | C[C@@H]1CCN(C(=O)CO)C[C@@H]1N(C)c1ncnc2[nH]ccc12 | 27
10 | CSc1nn2c(=O)cc(N3CCOCC3)nc2n1Cc1cccc(Cl)c1Cl [GSK2347225] | 4
11 | COc1ccc(-c2oc3ncnc(N)c3c2-c2ccc(OC)cc2)cc1 [SB-589132] | 0
12 | COc1ccc(NC(=O)c2ccc(-c3cc(-c4nnc(C)o4)ccc3C)cc2)cc1 [GW595885] | 0
13 | COC(=O)c1c(-c2ccccc2)c2cc(Cl)ccc2c(=O)n1Cc1ccc(S(C)(=O)=O)cc1 | 0
14 | CS(=O)(=O)CCNCc1nc(-c2ccc3ncnc(Nc4ccc(OCc5cccc(F)c5)c(Cl)c4)c3c2)cs1.Cl [GW583340] | 0
15 | Cc1ccc(O)cc1Nc1cc(C(F)(F)F)nc2ccc(-c3ccncc3)cc12 [GW630823] | 0
16 | Nc1nc(-c2ccc3c(N)n[nH]c3c2)cc(N2CCC[C@@H](C(=O)Nc3ccccc3)C2)n1.O=C(O)C(F)(F)F.O=C(O)C(F)(F)F [GSK2288359] | 15
17 | CN1c2ccc(-c3ccc(C(=O)NCCO)cc3)cc2-c2[nH]ncc2S1(=O)=O | 9
18 | Oc1ccc2ncnc(Nc3ccc(OCc4ccccc4)cc3)c2c1 [GI262866] | 82
19 | Nc1nc(-c2ccccn2)c(-c2ccnc3ccccc23)s1 [GW548057] | 0
20 | FC(F)(F)c1ccc(-c2cc(-c3c[nH]nc3-c3ccccn3)ccn2)cc1 [GW599550] | 21
21 | Cn1cc(-c2ccc3c(c2)CCN3C(=O)Cc2cccc(C(F)(F)F)c2)c2c(N)ncnc21 [GSK2606414] | 15
22 | NC(=O)c1sc(-n2cnc3ccccc32)cc1OCc1ccccc1F [GSK1024306] | 5

tested on: LYN; conditions: concentration: 1 μM, replicates: in singlicate; n = 1

Row | Compound | %Inh [%]
23 | CNc1nccc(-c2c(-c3ccc(F)cc3)ncn2C2CCN(C)CC2)n1 [SB-222903] | 0
24 | CCn1c(-c2ccncc2)nc2cnccc21 [SB-735216] | 19
25 | Clc1cc(Nc2ncnc3cc[nH]c23)ccc1OCc1ccccn1 | 15
26 | CN1CCC(n2cnc(-c3ccc(F)cc3)c2-c2ccnc(NC3CCNCC3)n2)CC1 [SB-229482] | 15
27 | Fc1ccc(-c2ncn(CCCNCc3ccccc3)c2-c2ccncc2)cc1 | 22
28 | Cc1ccc(NC(=O)c2cccc(C#N)c2)cc1-c1ccc(C(=O)Nc2ccncc2)cc1 [GSK1398463] | 69
29 | O=C(c1ccc(-c2cc(-c3c[nH]nc3-c3ccccn3)ccn2)cc1)N1CCCC1 [GW792479] | 0
30 | Cl.c1ccc(Cn2ccc3cc(Nc4ncnc5ccccc45)ccc32)cc1 [GW275568] | 0
31 | CS(=O)(=O)CCNCc1ccc(-c2ccc3ncnc(Nc4ccc(OCc5ccccc5)c(Cl)c4)c3c2)o1.Cl [GW574783] | 0
32 | CCC(CC)(CC)n1cnc2c(N)ncnc21 [SKF-97620] | 0
33 | CC(C)(C)OC(=O)NC1CCCN(c2cc(-c3ccc4c(N)n[nH]c4c3)nc(N)n2)C1 (stereo not shown) [GSK2286096] | 0
34 | O=C(Nc1ccccc1F)NC1CCN(c2ccnc(Nc3ccc(F)cc3)n2)C1 (stereo not shown) [GSK1379722] | 0
35 | Cl.c1ccc(Cn2ncc3cc(Nc4ncnc5ccccc45)ccc32)cc1 [GW273749] | 0
36 | CC(=O)Nc1n[nH]c2ncc(-c3ccccc3)cc12 [SB-548492] | 0
37 | Cc1cc(N2CCC(NS(=O)(=O)c3ccc(F)cc3)CC2)nc(Nc2cccc(C#N)c2)n1.O=C(O)C(F)(F)F [GSK1653537] | 0
38 | N#Cc1ccc(Oc2ccc(Nc3ncnc4cc[nH]c34)cc2Cl)cc1 | 0
39 | CCc1nc(-c2cccc(N(C)S(=O)(=O)c3ccccc3)c2)c(-c2ccnc(Nc3ccc(N4CCN(C(C)=O)CC4)nc3)n2)s1 [GSK1645895] | 4
40 | CNc1nccc(-c2c(-c3ccc(F)cc3)ncn2CCCN2CCOCC2)n1 [SB-222516] | 0

Row | Compound | %Inh [%]
41 | Cc1ccc(C)c(NC(=O)NCCNc2ccnc(Nc3ccc(F)cc3)n2)c1 [GSK1379878] | 0
42 | Cc1cccc(-c2nc(Nc3ccc4[nH]nnc4c3)c3ccccc3n2)n1 [GW867587] | 0
43 | COc1ccc(Nc2nccc(N3CCC(NC(=O)c4cccc(NC(C)=O)c4)C3)n2)cc1 (stereo not shown) [GSK1379732] | 0
44 | CSc1ccc(NC2=C(c3ccccc3Cl)C(=O)NC2=O)cc1 [SB-342411] | 0
45 | C[C@@H]1CCN(C(=O)CO)C[C@@H]1N(C)c1ncnc2[nH]ccc12 | 8
46 | CSc1nn2c(=O)cc(N3CCOCC3)nc2n1Cc1cccc(Cl)c1Cl [GSK2347225] | 10
47 | COc1ccc(-c2oc3ncnc(N)c3c2-c2ccc(OC)cc2)cc1 [SB-589132] | 4
48 | COc1ccc(NC(=O)c2ccc(-c3cc(-c4nnc(C)o4)ccc3C)cc2)cc1 [GW595885] | 32
49 | COC(=O)c1c(-c2ccccc2)c2cc(Cl)ccc2c(=O)n1Cc1ccc(S(C)(=O)=O)cc1 | 20
50 | CS(=O)(=O)CCNCc1nc(-c2ccc3ncnc(Nc4ccc(OCc5cccc(F)c5)c(Cl)c4)c3c2)cs1.Cl [GW583340] | 0
51 | Cc1ccc(O)cc1Nc1cc(C(F)(F)F)nc2ccc(-c3ccncc3)cc12 [GW630823] | 1
52 | Nc1nc(-c2ccc3c(N)n[nH]c3c2)cc(N2CCC[C@@H](C(=O)Nc3ccccc3)C2)n1.O=C(O)C(F)(F)F.O=C(O)C(F)(F)F [GSK2288359] | 0
53 | CN1c2ccc(-c3ccc(C(=O)NCCO)cc3)cc2-c2[nH]ncc2S1(=O)=O | 22
54 | Oc1ccc2ncnc(Nc3ccc(OCc4ccccc4)cc3)c2c1 [GI262866] | 0
55 | Nc1nc(-c2ccccn2)c(-c2ccnc3ccccc23)s1 [GW548057] | 0
56 | FC(F)(F)c1ccc(-c2cc(-c3c[nH]nc3-c3ccccn3)ccn2)cc1 [GW599550] | 0
57 | Cn1cc(-c2ccc3c(c2)CCN3C(=O)Cc2cccc(C(F)(F)F)c2)c2c(N)ncnc21 [GSK2606414] | 0
58 | NC(=O)c1sc(-n2cnc3ccccc32)cc1OCc1ccccc1F [GSK1024306] | 0
